Test results reported in PubChem BioAssay (NCATS).
Records with an inconclusive call do not appear. The source made the active and inactive calls. Calls come from the whole dose curve; as a rule, active = well fitted curve in the direction sought with a large enough effect; inconclusive = small, poorly fitted or top-dose-only effect, or another doubt; inactive = no such curve, though single readings can be large; an effect the other way counts as inactive or inconclusive.

Legend:
[1] = Primary fluorescence-based thiol-reactive (MSTI) qHTS assay for identification of artifact compounds. (AID 1845221);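 note: series mostly up to about 54 µM; thiol-reactive compounds lower the probe fluorescence signal; nearly all actives have a fitted effect of over 65% in size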
Outline: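 In PBS pH 7.4 with 2% DMSO, each compound met 4 uM MSTI for one hour at ambient temperature, shielded from light, before fluorescence detection.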

[2] = system: Nanoluciferase (engineered Oplophorus gracilirostris luciferase); test: Primary Nanoluciferase (NLuc) qHTS assay for identification of artifact compounds. (AID 1845222);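 note: series mostly up to about 54 µM; 0% = DMSO and -100% = no enzyme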
Outline: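 Luminescence from secreted NLuc (filtered, 1:55-diluted S16 cell medium) read 5 min after Nano-Glo substrate; compounds preincubated 15 min, RT. Hill fits of inhibition normalized to DMSO and no-enzyme.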

[3] = Primary redox qHTS assay for identification of artifact compounds. (AID 1845223);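 note: 0% = DMSO and 100% = reference compound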
Outline: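 Redox-cycling detection via DTT (250 uM final) oxidation coupled to Amplex Red (25 uM)/HRP (250 mU/mL) in HBSS. 15 min preincubation plus 30 min after DTT, room temperature. Ex/Em 525/598 nm; 4-parameter Hill fit against DMSO and 10 uM DA3003.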

COc1cc(C(C)=O)ccc1O[C@@H]1O[C@H](CO)[C@@H](O)[C@H](O)[C@H]1O
inactive: Potency [1] | Potency [2] | Potency [3]

C=C1C[C@]23C[C@H]1CC[C@H]2[C@]1(C)CC[C@H](O)[C@@](C)(C(=O)O)[C@H]1[C@@H]3C(=O)O
inactive: Potency [1] | Potency [2] | Potency [3]

C[C@@H]1O[C@@H](O[C@H]2[C@H](OC(=O)[C@]34CCC(C)(C)C[C@H]3C3=CCC5[C@@]6(C)CC[C@H](O[C@@H]7O[C@H](CO[C@@H]8OC[C@H](O)[C@H](O)[C@H]8O)[C@@H](O)[C@H](O)[C@H]7O)C(C)(C)C6CC[C@@]5(C)[C@]3(C)C[C@H]4O)OC[C@@H](O)[C@@H]2O)[C@H](O)[C@H](O[C@@H]2OC[C@](O)(CO)[C@H]2O)[C@H]1O[C@@H]1OC[C@H](O)[C@H](O[C@@H]2OC[C@@H](O)[C@H](O)[C@H]2O)[C@H]1O (some centres not stated)
inactive: activity change, negative = thiol reactive [1] 415% [at 11.5 µM] | activity, negative = inhibition [2] 0.577% [at 11.6 µM] | redox activity (% of DA3003) [3] 19.6% [at 11.5 µM]

C/C=C1/C[N+](C)([O-])C2Cc3c([nH]c4ccccc34)C(=O)CC1C2C(=O)OC (configuration not stated)
inactive: Potency [1] | Potency [2] | Potency [3]

CC(=O)OC(C)(C)/C=C/C(=O)[C@](C)(O)C1[C@H](O)C[C@@]2(C)[C@@H]3CC=C4[C@@H](C[C@H](O[C@@H]5O[C@H](CO)[C@@H](O)[C@H](O)[C@H]5O)C(=O)C4(C)C)[C@]3(C)C(=O)C[C@]12C (some centres not stated)
inactive: Potency [1] | Potency [2] | Potency [3]

COc1cc(C(CO)CO[C@@H]2O[C@H](CO)[C@@H](O)[C@H](O)[C@H]2O)ccc1O (some centres not stated)
inactive: Potency [1] | Potency [2] | Potency [3]

COC(=O)C(Cc1ccccc1)NC(=O)c1ccccc1 (configuration not stated)
inactive: Potency [1] | Potency [2] | Potency [3]

C=C1[C@H](OC(C)=O)[C@H]2[C@@H](OC(C)=O)C(C)C[C@]2(OC(C)=O)C(=O)[C@H](C)/C=C/C(C)(C)C(=O)[C@H](OC(=O)C(C)C)[C@H]1OC(C)=O (some centres not stated)
inactive: Potency [1] | Potency [2] | Potency [3]

C[C@@H](NC(=O)c1cc(C(=O)N[C@@H](Cc2ccccc2)[C@H](O)CNC2CC2)cc(N(C)S(C)(=O)=O)c1)c1ccccc1
inactive: Potency [1] | Potency [2] | Potency [3]
